Our source for the growth values is PubChem BioAssay (NCI).

Among the test systems are DU-145 prostate; K-562 leukemia; MALME-3M melanoma; MDA-MB-231 breast; RXF 393 renal; SF-268 CNS; SF-295 CNS; SF-539 CNS; UACC-257 melanoma; M14 melanoma; HCT-15 colon; HT29 colon; SNB-75 CNS; SNB-19 CNS; U251 CNS; SK-MEL-5 melanoma; UACC-62 melanoma; LOX IMVI melanoma; SK-MEL-28 melanoma.
What all share (assay): NCI-60 one-dose screen, 48 h (100 = growth as untreated, 0 = no growth, -100 = all killed)
Holding throughout (details): 10 µM unless noted

Each structure is given as a SMILES string. The panel holds about 83,000 compounds, 20% with a hit somewhere; the sample as a whole holds those more often.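 Compound tested at a single concentration for 48 hours in 96-well plates; a percent growth value below 10 was scored as active.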 A number with no mark means an inactive call. Active and inactive are the calls of the source.

As to `O=C(O)c1ccc(NC(=O)c2ccc(-c3cccc([N+](=O)[O-])c3)o2)cc1`, the growth in the test with DU-145 prostate was 105%; in the test with K-562 leukemia, 107%; in the test on MALME-3M melanoma, 86.4%; with MDA-MB-231 breast, 96.1%; in the test on RXF 393 renal it was 113%; with SF-268 CNS it was 98.5%. Further, the growth in the test on SF-295 CNS is 98.8%; in the test on SF-539 CNS, 99.4%; in the test with UACC-257 melanoma, 105%; in the test on M14 melanoma, 107%; in the test on HCT-15 colon it was 99.2%; with HT29 colon it was 104%. In addition, the growth is 88% in the test with SNB-75 CNS; 92% with SNB-19 CNS; 96.8% in the test with U251 CNS; 101% in the test with SK-MEL-5 melanoma; 98.4% with UACC-62 melanoma; 95.3% in the test on LOX IMVI melanoma. Further, in the test with SK-MEL-28 melanoma, the growth was 107%.
`COc1ccc(S(=O)(=O)N2CCCCCC2)cc1NC(=O)c1[nH]c(C)c2c1CCCCC2=O`: the growth was 58% in the test on DU-145 prostate; 21.4% in the test on K-562 leukemia; 55.6% in the test with MALME-3M melanoma; 36.3% in the test with MDA-MB-231 breast; 34.7% in the test on RXF 393 renal; 52.8% in the test on SF-268 CNS. The growth in the test with SF-295 CNS was 25.5%; with SF-539 CNS, 29.9%; with UACC-257 melanoma, 34.5%; in the test on M14 melanoma, 42.8%; with HCT-15 colon it was 12.8%; with HT29 colon, 16.8%. Also, the growth with SNB-75 CNS is 4.93% (active); in the test with SNB-19 CNS, 38.2%; in the test on U251 CNS it was 29.9%; with SK-MEL-5 melanoma, -43.8% (active); in the test with UACC-62 melanoma, 15.8%; with LOX IMVI melanoma, -33.6% (active). The growth in the test on SK-MEL-28 melanoma was 49.8%.
As for `FC(F)(F)c1ccc(-c2cn3nc(-c4c[nH]c5ccc(Br)cc45)sc3n2)cc1`, the growth in the test with DU-145 prostate was 107%; with K-562 leukemia, 97.9%; in the test with MALME-3M melanoma it was 90.4%; with MDA-MB-231 breast, 88%; in the test with RXF 393 renal, 118%; in the test with SF-268 CNS, 113%. For the same compound, the growth was 95.2% in the test with SF-295 CNS; 101% in the test on SF-539 CNS; 107% in the test with UACC-257 melanoma; 101% in the test with M14 melanoma; 70.6% with HCT-15 colon; 97.4% in the test with HT29 colon. Further, the growth with SNB-75 CNS was 86.1%; with SNB-19 CNS it was 100%; in the test on U251 CNS, 92.2%; in the test with SK-MEL-5 melanoma it was 96.3%; in the test on UACC-62 melanoma, 84.8%; in the test on LOX IMVI melanoma, 88.2%. The growth in the test with SK-MEL-28 melanoma was 111%.
As for `COc1ccc(S(=O)(=O)N2CCN(C)CC2)cc1NC(=O)c1[nH]c(C)c2c1CCCCC2=O`, the growth with DU-145 prostate is 87.1%; with K-562 leukemia, 46.9%; in the test on MALME-3M melanoma, 52%; in the test on MDA-MB-231 breast, 51.1%; in the test on RXF 393 renal it was 84.3%; in the test with SF-268 CNS, 82%. Also, the growth is 54.7% in the test with SF-295 CNS; 52.5% with SF-539 CNS; 57.9% in the test on UACC-257 melanoma; 54.4% in the test on M14 melanoma; 62.4% in the test with HCT-15 colon; 28.9% in the test on HT29 colon. The growth was 17.4% in the test with SNB-75 CNS; 66.5% in the test with SNB-19 CNS; 68% with U251 CNS; 43.7% in the test with SK-MEL-5 melanoma; 25.6% in the test on UACC-62 melanoma; 29.6% in the test with LOX IMVI melanoma. In the test on SK-MEL-28 melanoma, the growth was 72%.
Turning to `C=CCSSc1ncnc2c1ncn2C1OC(CO)C(O)C1O` (configuration not stated), the growth with DU-145 prostate is 35.2%; in the test on K-562 leukemia, 40%; with MALME-3M melanoma, 48.3%; with MDA-MB-231 breast, 48.1%; in the test with RXF 393 renal, 34.6%; in the test on SF-268 CNS, 28%. For the same compound, the growth is 17.9% in the test with SF-295 CNS; 19.9% with SF-539 CNS; 39.8% in the test on UACC-257 melanoma; 15.4% with M14 melanoma; 47.9% in the test on HCT-15 colon; 28.6% in the test with HT29 colon. The growth in the test on SNB-75 CNS was 39.7%; in the test with SNB-19 CNS it was 88.1%; in the test on U251 CNS, 80%; in the test on SK-MEL-5 melanoma, 61.1%; in the test on UACC-62 melanoma, 18.4%; in the test on LOX IMVI melanoma, 8.74% (active). The growth in the test with SK-MEL-28 melanoma was 109%.
Regarding `CCCc1cc(=O)n2c(C(=O)Nc3ccc(F)cc3)c(C(=O)Nc3ccc(F)cc3)sc2n1`, the growth is 82.1% [30 µM] in the test on DU-145 prostate; 75.1% [30 µM] in the test on K-562 leukemia; 38.5% [30 µM] with MALME-3M melanoma; 44.2% [30 µM] in the test on MDA-MB-231 breast; 10.4% [30 µM] in the test with RXF 393 renal; 18.1% [30 µM] in the test with SF-268 CNS. Further, the growth with SF-295 CNS is 73% [30 µM]; in the test on SF-539 CNS, 63.2% [30 µM]; in the test with UACC-257 melanoma it was 67.2% [30 µM]; in the test with M14 melanoma it was 70.9% [30 µM]; with HCT-15 colon it was 83% [30 µM]; in the test on HT29 colon it was 53.8% [30 µM]. For the same compound, the growth in the test on SNB-75 CNS was -15.9% [30 µM] (active); in the test on SNB-19 CNS, 48.4% [30 µM]; with U251 CNS, 41.6% [30 µM]; in the test with SK-MEL-5 melanoma, 82.8% [30 µM]; in the test with UACC-62 melanoma, 84% [30 µM]; in the test on LOX IMVI melanoma, 65.1% [30 µM]. The growth in the test with SK-MEL-28 melanoma was 77.7% [30 µM].
Take `CCCc1cc(=O)n2c(C(=O)Nc3cccc(C(=O)OCC)c3)c(C(=O)Nc3ccc(F)cc3)sc2n1`: the growth is 79.9% [30 µM] in the test with DU-145 prostate; 79.7% [30 µM] in the test on K-562 leukemia; 71.9% [30 µM] in the test on MALME-3M melanoma; 47% [30 µM] in the test with MDA-MB-231 breast; -27.2% [30 µM] (active) with RXF 393 renal; 57.5% [30 µM] with SF-268 CNS. For the same compound, the growth in the test with SF-295 CNS is 44.5% [30 µM]; in the test with SF-539 CNS it was 33.9% [30 µM]; with UACC-257 melanoma, 64.5% [30 µM]; in the test on M14 melanoma, 75.2% [30 µM]; in the test on HCT-15 colon, 66.4% [30 µM]; with HT29 colon, 67.5% [30 µM]. Further, the growth was 25.6% [30 µM] with SNB-75 CNS; 43.8% [30 µM] in the test with SNB-19 CNS; 13.2% [30 µM] in the test with U251 CNS; 66.6% [30 µM] with SK-MEL-5 melanoma; 104% [30 µM] with UACC-62 melanoma; 46.8% [30 µM] in the test with LOX IMVI melanoma. Moreover, in the test with SK-MEL-28 melanoma, the growth was 88.3% [30 µM].
On to `O=C(N/N=C/c1ccccc1O)c1ccccc1Nc1ccnc(C(F)(F)F)c1`, for which the growth in the test with DU-145 prostate is 27.3%; in the test with K-562 leukemia, 17.7%; in the test with MALME-3M melanoma it was -0.966% (active); with MDA-MB-231 breast it was 40.4%; with RXF 393 renal, 18.7%; in the test with SF-268 CNS it was 14.6%. Also, the growth was 7.17% (active) with SF-295 CNS; 0.988% (active) in the test with SF-539 CNS; -0.662% (active) with UACC-257 melanoma; -14.3% (active) in the test on M14 melanoma; 24.6% with HCT-15 colon; 41.3% in the test on HT29 colon. The growth in the test with SNB-75 CNS was 20.7%; in the test on SNB-19 CNS, 21.8%; with U251 CNS, 18.8%; in the test with SK-MEL-5 melanoma it was -64.5% (active); in the test with UACC-62 melanoma, -19.1% (active); in the test on LOX IMVI melanoma, 7.93% (active). Further, the growth with SK-MEL-28 melanoma was 28.3%.
